Source: PubChem (National Center for Advancing Translational Sciences (NCATS))
JMJD2A Tudor inh: qHTS Assay for Inhibitors of JMJD2A-Tudor Domain | AlphaScreen JMJD2A-Tudor / H3K4me3 peptide binding | Potency, µM (top dose mostly 114 µM), for the others: at the top dose activity change, negative = inhibition, most hits filed as inhibitors | 390,000 compounds, 4.4% hits | AID 504339, 2011; also: potency is read from the fitted curve at half-maximal effect; % is scaled to controls: 0 for no effect and ±100 for the full control effect; nearly all actives have a fitted effect of over 50% in size
PI5P4Ka inh: qHTS for Inhibitors of phosphatidylinositol 5-phosphate 4-kinase (PI5P4K); 330,000 compounds, 1.2% hits; Phosphatidylinositol 5-phosphate 4-kinase type-2 alpha (Homo sapiens), P48426; PI5P4Kalpha enzyme, ADP-Glo luminescence, 60 min; active compounds read low; max response, %; active = max response of -50% or lower; inconclusive = between -30% and -50%; inactive = -30% or higher; also: value at the top dose of about 77 µM; % is scaled to controls: 0 for no effect and ±100 for the full control effect
Target sequence (P48426 whole entry, looked up): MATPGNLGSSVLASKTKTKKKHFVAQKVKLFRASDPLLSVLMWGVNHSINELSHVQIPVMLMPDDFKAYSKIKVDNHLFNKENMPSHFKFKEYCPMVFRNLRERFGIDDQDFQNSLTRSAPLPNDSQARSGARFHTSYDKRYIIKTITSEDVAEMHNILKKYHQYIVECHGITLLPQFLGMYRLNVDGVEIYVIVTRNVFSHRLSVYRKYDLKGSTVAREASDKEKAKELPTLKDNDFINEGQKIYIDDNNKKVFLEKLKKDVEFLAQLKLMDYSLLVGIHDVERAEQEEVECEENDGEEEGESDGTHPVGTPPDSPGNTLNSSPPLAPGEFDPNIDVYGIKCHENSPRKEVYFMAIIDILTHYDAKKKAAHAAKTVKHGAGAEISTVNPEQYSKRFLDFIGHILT
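ADP-Glo luminescence end-point read after a 60 min room-temperature kinase reaction of PI5P4Kalpha plus substrate, initiated with ATP at 5 microM final. Buffer: 0.038 M HEPES pH 7.4, EGTA, 0.1% CHAPS, 5% DMSO.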
G9a block: qHTS Assay for Inhibitors of Histone Lysine Methyltransferase G9a. Histone-lysine N-methyltransferase EHMT2 (Homo sapiens), Q96KQ7. G9a H3K9 monomethylation, AlphaScreen, 2 h. Potency, µM (series often up to 102 µM), for inactives: at the highest dose activity, negative = inhibition, hits mostly inhibitors. 350,000 compounds, 8.8% hits; also: potency is read from the fitted curve at half-maximal effect; % is scaled to controls: 0 for no effect and ±100 for the full control effect; nearly all actives have a fitted effect of over 75% in size
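AlphaScreen detection with an anti-monomethyl H3K9 antibody quantified product after a 2 h room-temperature reaction containing 500 nM biotinylated H3K9 peptide, 20 µM SAM and 20 nM enzyme, which had been preincubated 15 min with compound.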
PLK1 PBD inh: qHTS for Inhibitors of PLK1-PDB (polo-like kinase 1 - polo-box domain): Primary Screen | 360,000 compounds, 2.8% hits | Potency, µM, for the others: max response, negative = inhibition, usual class: inhibitors | Plk1 PBD binding of FITC phosphopeptide, fluorescence polarization; also: potency is read from the fitted curve at half-maximal effect; series mostly up to about 57 µM; % is scaled to controls: 0 for no effect and ±100 for the full control effect; nearly all actives have a fitted effect of over 65% in size
HP1b chromo inh: HTS for Inhibitors of HP1-beta Chromodomain Interactions with Methylated Histone Tails | Chromobox protein homolog 1 (Homo sapiens), P83916 | AlphaScreen HP1-beta / biotin-H3K9me3 peptide binding | AID 540317, 2011 | 390,000 compounds, 0.56% hits | Potency, µM (highest dose often 114 µM), for inactives: top-dose activity change, negative = inhibition, actives largely listed as inhibitors; also: potency is read from the fitted curve at half-maximal effect; nearly all actives have a fitted effect of over 70% in size
Target sequence (P83916 whole entry, looked up): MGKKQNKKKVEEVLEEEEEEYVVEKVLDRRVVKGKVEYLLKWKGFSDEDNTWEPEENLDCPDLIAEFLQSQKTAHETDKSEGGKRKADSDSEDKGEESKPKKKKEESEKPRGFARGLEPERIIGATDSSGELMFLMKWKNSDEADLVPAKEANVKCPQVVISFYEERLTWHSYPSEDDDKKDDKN
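Compound inhibition of the preformed complex between 50 nM HP1-beta and 50 nM biotinylated H3K9me3 peptide was read by AlphaScreen. Buffer was PBS pH 7.4 with 0.01% Tween-20. Incubations ran 30 min at room temperature, with 10 ug/mL donor/acceptor beads.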
BAZ2B block: qHTS Assay for Inhibitors of BAZ2B; 360,000 compounds, 4.4% hits; AlphaScreen BAZ2B-H3K14Ac peptide displacement; Potency, µM (top dose mostly 114 µM), without a hit: top-dose activity change, negative = inhibition, usual class: inhibitors; AID 504333, 2011; also: potency is read from the fitted curve at half-maximal effect; % is scaled to controls: 0 for no effect and ±100 for the full control effect; nearly all actives have a fitted effect of over 60% in size
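Multi-concentration screen (max 110 uM) measuring displacement of acetylated histone H3 peptide from BAZ2B by AlphaScreen, using 50 nM protein, 50 nM peptide and 10 ug/mL streptavidin donor plus Ni-chelate acceptor beads.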
* marks the source's active call; other numbers are inactive results; ? = inconclusive; · = not tested or not shown; ! = not confirmed by another sample; [ ] = dose if it differs, or a comment. Shown are actives, neighbours in structure and some others; about 12% of the full set was active somewhere. Unless noted, calls follow the shape of the dose curve; as a rule, active = well fitted curve in the direction sought with a large enough effect; inconclusive = small, poorly fitted or top-dose-only effect, or another doubt; inactive = no such curve, though single readings can be large; an effect the other way counts as inactive or inconclusive.

SMILES	JMJD2A Tudor inh	PI5P4Ka inh	G9a block	PLK1 PBD inh	HP1b chromo inh	BAZ2B block
O=C(CNC(=O)C1CCCCC1)OCC(=O)c1ccc2c(c1)CCC2	-5%[57.1 µM]	·	·	·	27%[57 µM]	·
COC(=O)c1ccc(NS(=O)(=O)c2ccc(Cl)cc2)o1	-12%[11.4 µM]	6	50µM*	-20%	-6%	?
CN(C)/C=C1/OC(=O)C(C#N)=C1c1ccc(Cl)cc1	-22%	0	-5%[2.33 µM]	-7%	35%	-17%
CCCC(c1nnnn1Cc1ccc(OC)cc1)N1CCC(C(N)=O)CC1 (stereo unspecified)	-18%	6	71µM*	-2%	28%	?
Cc1ccc(NC(=O)CSc2nnc(-c3ccccn3)n2N)cc1F	-8%	-1	-1%	5%	13%	-19%
COc1ccc(OC)c(C2C(C(=O)c3ccc(C)o3)=C(O)C(=O)N2c2cc(C)on2)c1 (stereo unspecified)	?	-4	50µM*	24µM*	-8%	-33%
COc1ccc(-n2nnnc2CNC(=O)c2ccc(S(=O)(=O)N3CCOCC3)cc2)cc1	-11%	-2	-7%[0.501 µM]	-9%	12%	7%
CCN(CC)c1ccc(NC(=O)c2sc3nc(-c4ccccc4)cn3c2C)cc1	28µM*	·	5µM*	·	-37%[57 µM]	7.9µM*
Cc1ccc(C(=O)N/C(=C\c2ccco2)C(=O)NCCN2CCOCC2)cc1	-13%	-16	6%	-5%	-1%	1%
O=[N+]([O-])c1ccc2c(c1)nc1n2CCN(C2CCCCC2)C1	-24%	1	4%[12.7 µM]	-15%	16%	-12%
O=c1cc(Br)c(O)c(Br)cc1Br	22µM*	?	·	21µM*	?	·
CC(C(=O)Nc1ccccc1C(F)(F)F)N1CCN(C)CC1 (stereo unspecified)	25µM*	-1	3%[0.501 µM]	-9%	?	79µM*
COCCNc1ncnc2ccc(-c3cccc(OC)c3)cc12	·	·	10%[0.501 µM]	·	·	·
Cc1ccc(NC(=O)[C@@H](CC(C)C)NC(=O)[C@@H]2Cc3ccccc3CN2)cc1	-25%	2	?	-18%	49%	-19%
O=[N+]([O-])c1ccccc1N=NNc1ccccc1	20µM*	8	·	-8%	?	·
CCCC(=O)Nc1sc(C)c(-c2ccc(OC)cc2)c1C#N	10%	-5	23%[59 µM]	-5%	14%	11%
Cc1cc(CN2CCN(CC(=O)Nc3cc(C(F)(F)F)ccc3-n3cncn3)CC2)no1	-8%	3	-10%[12.7 µM]	2%	47%	9%
COc1ccc(N2CCN(c3oc(COc4ccccc4)nc3C#N)CC2)cc1	?	7	10µM*	-28%	?	10µM*
COc1ccc(NC(=O)C2CCN(C(=O)c3cccs3)CC2)c(OC)c1	28µM*	?	7%[12.7 µM]	7.5µM*	?	-32%
O=C1CC(c2nnc(Cc3ccc(F)cc3Cl)o2)CN1c1ccccc1 (stereo unspecified)	-17%	·	-22%[59 µM]	·	15%	-11%
CC(C)[C@@H](CSc1ccccc1)N1CCN(Cc2ccccc2)CCC1=O	-21%	-4	22%	-7%	8%	-26%
CCOC(=O)Nc1ccc2c(c1)N(CCCN(C)C)c1ccccc1CC2	?	0	-48%[59 µM]	-2%	6%	-1%[0.457 µM]
CSc1ccc(N=Nc2c(C)[nH]n(C)c2=O)cc1	25µM*	-2	11µM*	-7%	45µM*	18µM*
CSc1nc(NCc2ccccc2)c2c3c(sc2n1)CN(C)CC3	?	·	40µM*	-11%	-2%	-14%
CCOc1ccccc1NC(=O)c1ccc(F)c(S(=O)(=O)N2CCN(c3ccc(F)cc3)CC2)c1	-6%	·	-6%[59 µM]	·	26%	3%
SMILES	JMJD2A Tudor inh	PI5P4Ka inh	G9a block	PLK1 PBD inh	HP1b chromo inh	BAZ2B block
CCOc1ccc(NCc2nnc(SCc3ccccc3Cl)n2-c2ccccc2)cc1	35µM*	·	?	-2%	-50%	20µM*
Cc1[nH]c2ccccc2c1-c1csc(NC(=O)CSCCO)n1	?	0	71µM*	-11%	-14%	?
Cc1[nH]c2ccc(C(=O)N3CCN(c4ccccc4Cl)CC3)cc2c1C	45µM*	1	?	-11%	?	22µM*
CCC(C)[C@H](NC(=O)NCCC1=CCCCC1)C(=O)O (stereo partly specified)	-9%[11.4 µM]	2	-10%[12.7 µM]	24µM*	20%	-1%
CC(CC(=O)Nc1ccccc1)NCCCN1CCCC1=O (stereo unspecified)	0.71µM*	1	8.9µM*	3%	79µM*	50µM*
Cc1ccc(-c2onc(C)c2C)cc1S(=O)(=O)NC1CCCCC1	4%	·	6%[59 µM]	·	29%	3%
CCOc1ccc(N2C(=O)c3cccnc3C2=O)cc1	?	·	-47%	-6%	7%	56µM*
CC(Oc1ccc(F)cc1)C(=O)Nc1ccc(N2CCOCC2)cc1N1CCOCC1 (stereo unspecified)	-16%	-3	56µM*	-5%	4%	-34%
O=C(CCCNC(=O)c1ccc(Cl)cc1)Nc1ccc(S(=O)(=O)Nc2ncccn2)cc1	-32%[11.4 µM]	-13	·	27µM*	20%	-3%
Cc1ccc2nc(NCc3ccccc3)c3nncn3c2c1	-7%	·	-5%[59 µM]	·	38%	-2%
Cc1ccc(NCc2nnc(SCC(=O)NCc3ccco3)n2CC2CCCO2)cc1Cl (stereo unspecified)	79µM*	-12	?	?	-22%	-39%
O=[N+]([O-])c1ccc(CSc2nnc(Cc3ccccc3)o2)cc1	-29%	0	45µM*	?	14%	-33%
O=C1C=C(c2ccc(C(=O)O)cc2)C[C@@H](c2ccc3c(c2)OCO3)C1	79µM*	?	2%[0.501 µM]	-21%	1%	50µM*
CN1/C(=C\C(=O)Nc2ccc(Br)cc2)C(C)(C)c2ccccc21	-35%	15	-13%[59 µM]	-9%	23%	?
Cc1ccc(SCC(=O)OCC(=O)N(CC(C)C)C2CCS(=O)(=O)C2)cc1C (stereo unspecified)	-12%	1	-45%	-5%	27%	5%
COc1ccc(NC(=O)c2ccco2)cc1NC(=O)COc1ccccc1[N+](=O)[O-]	-8%	-8	16%	-1%	35%	1%
COc1ccc(CNC(=O)C2CCCN(S(=O)(=O)c3ccc4c(ccn4C)c3)C2)c(OC)c1 (stereo unspecified)	-20%	·	8%[59 µM]	·	14%[57 µM]	-12%
